# Data reported in the antibiotic and cytotoxicity screens of Wong et al. (2023).
# The whole screen tested about 39,000 compounds, of which about 1,500 (3.8%) were called active. This excerpt belongs to a sample that is enriched for actives.
# System: HSkMC (human skeletal muscle cells)
# Test: cytotoxicity call (relative viability < 0.9)
# Settings: 10 µM
row,Compound,cytotoxicity call
1,C[C@H](CO)N1C[C@H](C)[C@@H](CN(C)C(=O)Nc2ccc(C(F)(F)F)cc2)Oc2c(NS(=O)(=O)c3ccc(Cl)cc3)cccc2C1=O,inactive
2,C[C@@H]1CCCCO[C@@H](CN(C)Cc2ccccc2)[C@@H](C)CN([C@@H](C)CO)C(=O)c2cc(NC(=O)CCC(F)(F)F)ccc2O1,inactive
3,O=C(N[C@@H]1C=C[C@@H](CC(=O)N2CCOCC2)O[C@@H]1CO)c1ccc2c(c1)OCO2,inactive
4,C=CCNC(=O)[C@@H]1[C@H]2C(=O)O[C@H](c3ccccc3)[C@H](c3ccccc3)N2[C@H](c2ccccc2OCCO)[C@@]12C(=O)Nc1ccc(C#Cc3ccc(OC)cc3)cc12,inactive
5,C[C@@H]1CN([C@H](C)CO)C(=O)c2cc(NC(=O)CCCN(C)C)ccc2O[C@@H]1CN(C)C(=O)NC1CCCCC1,inactive
6,Cc1noc(C)c1S(=O)(=O)Nc1ccc2c(c1)C(=O)N([C@H](C)CO)C[C@H](C)[C@@H](CN(C)S(C)(=O)=O)OCCCC[C@H](C)O2,inactive
7,O=C(Nc1ccc2ccccc2c1)c1ccc(Cl)cc1Cl,inactive
8,C[C@@H]1CN([C@@H](C)CO)C(=O)Cc2cc(NC(=O)Nc3ccc(C(F)(F)F)cc3)ccc2O[C@@H]1CN(C)C(=O)Nc1ccc(C(F)(F)F)cc1,active
9,COc1ccc(CN(C)C[C@H]2OCCCC[C@@H](C)Oc3ccc(NC(=O)Nc4ccc(C(F)(F)F)cc4)cc3C(=O)N([C@H](C)CO)C[C@H]2C)cc1,active
10,CCN(CC)c1ccnc([C@H]2COCCN2)n1,inactive
11,CO[C@H]1O[C@H](CO)[C@@H](OC(=O)Nc2ccccc2-c2ccccc2)[C@H](OC(=O)Nc2ccc3c(c2)OCO3)[C@H]1OC(=O)Nc1ccc2c(c1)OCO2,inactive
12,CON(C)c1nc(Oc2ccc(=O)[nH]n2)nc(N(C)C)n1,inactive
13,C[C@@H]1CCCCO[C@H](CN(C)Cc2ccc(C(=O)O)cc2)[C@H](C)CN([C@@H](C)CO)C(=O)c2cc(NC(=O)c3ccccc3)ccc2O1,inactive
14,C[C@@H]1CN([C@H](C)CO)C(=O)c2c(c3ccccc3n2C)-c2ccccc2CO[C@@H]1CN(C)S(=O)(=O)c1ccc(C(F)(F)F)cc1,inactive
15,C[C@@H]1CN([C@H](C)CO)C(=O)Cc2cc(NC(=O)Nc3ccccc3)ccc2O[C@H]1CN(C)S(=O)(=O)c1cn(C)cn1,inactive
16,C[C@@H]1CN([C@H](C)CO)C(=O)c2cc(NC(=O)Nc3ccc(F)cc3)ccc2O[C@@H](C)CCCCO[C@H]1CN(C)Cc1ccc(Cl)c(Cl)c1,active
17,OC1(c2ccc(Cl)c(C(F)(F)F)c2)CCN(CCCC(c2ccc(F)cc2)c2ccc(F)cc2)CC1 [listing 2 of 2 here],active
18,COc1ccc(NC(=O)N2CCCCN3[C@H](COCCN(C)C)[C@H](c4ccc(C#Cc5ccccc5)cc4)[C@@H]3C2)cc1,active
19,C[C@@H]1CN([C@H](C)CO)C(=O)Cc2cc(NC(=O)Nc3ccccc3)ccc2O[C@H]1CN(C)Cc1ccc(Oc2ccccc2)cc1,inactive
20,C[C@@H]1CN([C@H](C)CO)C(=O)c2cccc(NC(=O)Nc3cccc4ccccc34)c2O[C@H]1CN(C)C(=O)Nc1cccc2ccccc12,active

row,Compound,cytotoxicity call
1,C[C@H](CO)N1C[C@H](C)[C@H](CN(C)C(=O)Nc2ccc3c(c2)OCO3)OCCCC[C@H](C)Oc2ccc(NC(=O)NC3CCCCC3)cc2C1=O,inactive
2,O=C(N[C@H]1CCN(C(=O)c2cc(C(F)(F)F)cc(C(F)(F)F)c2)[C@H](Cc2ccc(Cl)cc2)C1)c1ccnc2ccccc12,active
3,COc1ccc(-c2ccccn2)cc1,inactive
4,CCS(=O)(=O)NCC[C@@H]1CC[C@@H](NC(=O)Cc2ccccn2)[C@H](CO)O1,inactive
5,C[C@H](CO)N1C[C@H](C)[C@H](CN(C)CC2CCOCC2)Oc2ncc(C#CCc3ccccc3)cc2C1=O,inactive
6,C[C@H]1CN([C@@H](C)CO)C(=O)c2cc(NC(=O)Nc3ccc(C(F)(F)F)cc3)ccc2O[C@H]1CN(C)Cc1ccc2c(c1)OCO2,inactive
7,COc1ccc(NC(=O)Nc2ccc3c(c2)C(=O)N([C@@H](C)CO)C[C@H](C)[C@H](CN(C)Cc2ccc(Cl)c(Cl)c2)OCCCC[C@@H](C)O3)cc1,inactive
8,C[C@@H]1CCCCO[C@H](CN(C)C(=O)C2CCCCC2)[C@H](C)CN([C@@H](C)CO)C(=O)c2cc(NS(=O)(=O)c3ccc(Cl)cc3)ccc2O1,active
9,CC(=O)n1cc([C@@H]2C=C(C(=O)N3CCN(Cc4ccccc4)CC3)O[C@H](OCc3ccc(CO)cc3)C2)c2ccccc21,inactive
10,C[C@H]1CN([C@@H](C)CO)C(=O)Cc2cc(NC(=O)Cn3cnnn3)ccc2O[C@H]1CN(C)Cc1ccccc1,inactive
11,O=C(CN1CCOCC1)NCC[C@@H]1CC[C@H](NS(=O)(=O)c2ccc(Cl)cc2)[C@@H](CO)O1,inactive
12,CCCCCCCCCCCCCCCC[N+](C)(C)C,active
13,COc1ccc(CN(C)C[C@H]2Oc3c(NC(=O)Nc4ccc(C(F)(F)F)cc4)cccc3C(=O)N([C@H](C)CO)C[C@H]2C)cc1,inactive
14,C[C@@H]1CCCCO[C@H](CN(C)Cc2ccc(C(F)(F)F)cc2)[C@@H](C)CN([C@H](C)CO)C(=O)c2cc(NC(=O)Nc3ccc(C(F)(F)F)cc3)ccc2O1,inactive
15,C[C@@H]1CCCCO[C@@H](CN(C)S(=O)(=O)c2cn(C)cn2)[C@@H](C)CN([C@@H](C)CO)C(=O)c2cc(NS(=O)(=O)c3cccs3)ccc2O1,inactive
16,C[C@H]1CN([C@@H](C)CO)C(=O)c2cccc(NC(=O)c3ccc(-c4nccs4)cc3)c2O[C@@H]1CN(C)Cc1ccc(Cl)c(Cl)c1,active
17,C[C@H]1CN([C@@H](C)CO)C(=O)c2cc(-c3cccnc3)cnc2O[C@@H]1CN(C)Cc1ccc(-c2ccccc2)cc1,inactive
18,OC1(c2ccc(Cl)c(C(F)(F)F)c2)CCN(CCCC(c2ccc(F)cc2)c2ccc(F)cc2)CC1 [listing 1 of 2 here],active
19,C[C@@H]1CCCCO[C@H](CN(C)Cc2ccc(Cl)c(Cl)c2)[C@@H](C)CN([C@@H](C)CO)C(=O)c2cc(NC(=O)NC3CCCCC3)ccc2O1,active
20,C[C@H](CO)N1C[C@H](C)[C@@H](CN(C)C(=O)Nc2cccc3ccccc23)OCCCC[C@H](C)Oc2ccc(NC(=O)Nc3ccc(F)cc3)cc2C1=O,inactive

row,Compound,cytotoxicity call
1,C[C@@H]1CN([C@H](C)CO)C(=O)c2cccc(NC(=O)C3CC3)c2O[C@@H]1CN(C)Cc1ccc(-c2ccccc2)cc1,inactive
2,c1ccc(CNc2ccc3c(ccc4c5ccccc5[nH]c34)n2)cc1,active
3,Cc1noc(C)c1NC(=O)Nc1cccc2c1O[C@H](CN(C)Cc1ccc(Cl)c(Cl)c1)[C@H](C)CN([C@@H](C)CO)C2=O,inactive
4,Cc1noc(C)c1NC(=O)Nc1cccc2c1O[C@@H](CN(C)C(=O)NC(C)C)[C@@H](C)CN([C@@H](C)CO)C2=O,inactive
5,COc1ccc(NC(=O)N(C)C[C@@H]2Oc3ncc(C#CCN(C)C)cc3C(=O)N([C@H](C)CO)C[C@@H]2C)cc1,inactive
6,C[C@H](CO)N1C[C@H](C)[C@@H](CN(C)C(=O)Nc2ccc3c(c2)OCO3)Oc2ccc(NS(C)(=O)=O)cc2CC1=O,inactive
7,COc1ccc(NC(=O)Nc2cccc3c2O[C@@H](CN(C)S(=O)(=O)c2cn(C)cn2)[C@@H](C)CN([C@@H](C)CO)C3=O)cc1,inactive
8,C[C@H]1CCCCO[C@H](CN(C)CC2CC2)[C@@H](C)CN([C@@H](C)CO)C(=O)c2cc(NC(=O)c3ccccc3)ccc2O1,inactive
9,COc1ccc(CN(C)C[C@@H]2OCCCC[C@H](C)Oc3ccc(NC(=O)Nc4cccc5ccccc45)cc3C(=O)N([C@H](C)CO)C[C@@H]2C)cc1,inactive
10,CCc1cccc(C(C)C)c1NC(=O)Nc1ccccc1,inactive
11,C[C@@H]1CCCCO[C@H](CN(C)C(=O)c2ccccc2)[C@@H](C)CN([C@@H](C)CO)C(=O)c2cc(NC(=O)NC3CCCCC3)ccc2O1,inactive
12,C[C@@H]1CCCCO[C@@H](CN(C)Cc2ccc(C(F)(F)F)cc2)[C@@H](C)CN([C@@H](C)CO)C(=O)c2cc(NC(=O)NC3CCCCC3)ccc2O1,active
13,C[C@@H]1CN([C@H](C)CO)C(=O)CCCn2cc(nn2)CO[C@H]1CN(C)S(=O)(=O)c1cn(C)cn1,inactive
14,Cc1ccc(CSc2nnc(CCN)o2)cc1,inactive
15,CCCCCOc1ccc(-c2cc(-c3ccc(C(=O)N[C@H]4C[C@@H](O)[C@@H](O)NC(=O)[C@H]5[C@@H](O)[C@@H](C)CN5C(=O)[C@H]([C@@H](O)CC(N)=O)NC(=O)[C@H]([C@@H](O)[C@@H](O)c5ccc(O)c(OS(=O)(=O)O)c5)NC(=O)[C@H]5C[C@@H](O)CN5C(=O)[C@H]([C@@H](C)O)NC4=O)cc3)no2)cc1,inactive
16,COc1ccc(NC(=O)Nc2cccc3c2O[C@@H](CN(C)Cc2ccc(C(F)(F)F)cc2)[C@H](C)CN([C@@H](C)CO)C3=O)cc1,inactive
17,C[C@@H]1CN([C@@H](C)CO)C(=O)c2cc(NC(=O)C3CCCCC3)ccc2O[C@@H](C)CCCCO[C@H]1CN(C)Cc1ccc2c(c1)OCO2,inactive
18,C[C@H]1CN([C@@H](C)CO)C(=O)c2cccc(NC(=O)Nc3cccc4ccccc34)c2O[C@@H]1CN(C)C(=O)Nc1ccccc1,active
19,COCC#Cc1ccc2c(c1)O[C@H](CN(C)C(=O)c1ccccc1)[C@@H](C)CN([C@@H](C)CO)S2(=O)=O,inactive
20,COc1ccc(S(=O)(=O)N(C)C[C@@H]2Oc3ccc(NC(=O)Nc4cccc5c4CCCC5)cc3CC(=O)N([C@@H](C)CO)C[C@@H]2C)cc1Cl,inactive
